The panel holds about 83,000 compounds, 20% with a hit somewhere; the sample as a whole holds those more often.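 Treatment: one concentration, 48 hours, 96-well format. Scoring: percent growth, with anything below 10 considered active.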 The source made the active and inactive calls.
Tests used:
Assay in all cases: NCI-60 one-dose screen, 48 h (100 = growth as untreated, 0 = no growth, -100 = all killed)
Conditions in all cases: 10 µM unless noted
NCI/ADR-RES ovarian = system: NCI/ADR-RES ovarian
T-47D breast = system: T-47D breast
BT-549 breast = system: BT-549 breast
MDA-MB-435 melanoma = system: MDA-MB-435 melanoma
SW-620 colon = system: SW-620 colon
MCF7 breast = system: MCF7 breast
HCT-116 colon = system: HCT-116 colon
HCC-2998 colon = system: HCC-2998 colon
KM12 colon = system: KM12 colon

Measured: growth

O=C(CC1(O)C(=O)N(Cc2ccccc2)c2ccc(F)cc21)c1ccc(C(=O)NCC2CCC3(CC2)OOC2(CCCCC2)OO3)cc1 (stereo unspecified)
active: NCI/ADR-RES ovarian -48.6% | T-47D breast -53.9% | BT-549 breast -19.7% | MDA-MB-435 melanoma -80.7% | SW-620 colon -62.3% | MCF7 breast 7.64% | HCT-116 colon 4.47% | KM12 colon -68.1%
inactive: HCC-2998 colon 44.9%

C[C@]12CCc3sc(-c4ccccc4O)nc3C1=CC[C@@H]1[C@@H]2CC[C@]2(C)C(=O)CC[C@@H]12
inactive: NCI/ADR-RES ovarian 106% | T-47D breast 90.1% | BT-549 breast 110% | MDA-MB-435 melanoma 102% | SW-620 colon 103% | MCF7 breast 93.3% | HCT-116 colon 104% | HCC-2998 colon 111% | KM12 colon 107%

Clc1ccc(CO/N=C(\Cn2ccnc2)c2ccc(Cl)cc2Cl)c(Cl)c1
inactive: T-47D breast 101%
active: NCI/ADR-RES ovarian -12.2% | BT-549 breast -44% | MDA-MB-435 melanoma -13.2% | SW-620 colon 8.71% | MCF7 breast 0.337% | HCT-116 colon -79.3% | HCC-2998 colon 3.92% | KM12 colon -1.07%

CC(=O)c1ccc(C(=O)NCC2CCC3(CC2)OOC2(CCCCC2)OO3)cc1
inactive: NCI/ADR-RES ovarian 17.4% | T-47D breast 53.9% | BT-549 breast 91.9% | MDA-MB-435 melanoma 88% | SW-620 colon 22.1% | MCF7 breast 81.7% | HCT-116 colon 79% | HCC-2998 colon 108% | KM12 colon 69.7%

COc1ccc(Nc2ccc([N+](=O)[O-])cc2[N+](=O)[O-])cc1CN(CCCl)CCCl
inactive: NCI/ADR-RES ovarian 26.9% | T-47D breast 22.6% | BT-549 breast 40.1% | MDA-MB-435 melanoma 55.2% | SW-620 colon 20.3% | MCF7 breast 19.3% | HCT-116 colon 20.8% | HCC-2998 colon 37.7% | KM12 colon 53.1%

O=C(NCCN1CC1)C(=O)NCCN1CC1
inactive: NCI/ADR-RES ovarian 79.5% | T-47D breast 88.2% | BT-549 breast 88.7% | MDA-MB-435 melanoma 106% | SW-620 colon 84.7% | MCF7 breast 65.8% | HCT-116 colon 87.9% | HCC-2998 colon 89.1% | KM12 colon 97.8%

CCCOC(=O)N[C@H]1CCc2c(Br)c(OC)c(OC)c(OC)c2-c2ccc(SC)c(=O)cc21
active: BT-549 breast 2.53% | MDA-MB-435 melanoma -49.4% | HCT-116 colon -12.6% | KM12 colon -15.7%
inactive: NCI/ADR-RES ovarian 10.4% | T-47D breast 51.5% | SW-620 colon 15.3% | MCF7 breast 10% | HCC-2998 colon 16.2%

C[C@]12CCc3nc(Nc4ccccc4F)sc3C1=CC[C@@H]1[C@@H]2CC[C@]2(C)C(=O)CC[C@@H]12
active: SW-620 colon -12.6% | HCT-116 colon -22.4%
inactive: NCI/ADR-RES ovarian 73.9% | T-47D breast 37.5% | BT-549 breast 66.2% | MDA-MB-435 melanoma 52.5% | MCF7 breast 12.5% | HCC-2998 colon 80.1% | KM12 colon 42.5%

ClCCN(CCCl)Cc1ccc(Nc2ccnc3cc(Cl)ccc23)cc1
inactive: NCI/ADR-RES ovarian 71.3% | T-47D breast 36.2% | BT-549 breast 65.2% | MDA-MB-435 melanoma 39.6% | SW-620 colon 34.3% | MCF7 breast 18% | HCT-116 colon 36.5% | HCC-2998 colon 71% | KM12 colon 62.9%

O=C(CC1(O)C(=O)Nc2ccc(Br)cc21)c1ccc(C(=O)NCC2CCC3(CC2)OOC2(CCCCC2)OO3)cc1 (stereo unspecified)
inactive: NCI/ADR-RES ovarian 64.6% | T-47D breast 14.7% | BT-549 breast 63.6% | MDA-MB-435 melanoma 36.1% | MCF7 breast 32.5% | HCT-116 colon 38.9% | HCC-2998 colon 99.7% | KM12 colon 31.6%
active: SW-620 colon -12.5%

CN1C(=O)C23CC4(C56CC78SSC(CO)(C(=O)N7C5Nc5ccccc56)N(C)C8=O)c5ccccc5NC4N2C(=O)C1(CO)SS3 (stereo unspecified)
active: NCI/ADR-RES ovarian -23.4% | T-47D breast -92.4% | BT-549 breast -99.1% | MDA-MB-435 melanoma -87% | SW-620 colon -78.5% | MCF7 breast -68.1% | HCT-116 colon -78.5% | HCC-2998 colon -94.2% | KM12 colon -82.9%

COc1cc2c(cc1OCCCCn1c(-c3cccs3)nc3ccccc31)N=C[C@@H]1CCCN1C2=O
inactive: NCI/ADR-RES ovarian 36.5%
active: T-47D breast 5.95% | BT-549 breast -55.6% | MDA-MB-435 melanoma -78.8% | SW-620 colon 2.49% | MCF7 breast -15.2% | HCT-116 colon 8.65% | HCC-2998 colon 0.698% | KM12 colon 0.0109%

CC1CCCC(C[N+](C)(C)C)C1=O (stereo unspecified)
inactive: NCI/ADR-RES ovarian 107% | T-47D breast 84.5% | BT-549 breast 125% | MDA-MB-435 melanoma 106% | SW-620 colon 109% | MCF7 breast 103% | HCT-116 colon 109% | HCC-2998 colon 102% | KM12 colon 109%

c1ccc(Nc2nc(-c3ccccc3)c[se]2)cc1
active: T-47D breast 6.3%
inactive: NCI/ADR-RES ovarian 97.3% | BT-549 breast 87.4% | MDA-MB-435 melanoma 104% | SW-620 colon 98.8% | MCF7 breast 61% | HCT-116 colon 86.3% | HCC-2998 colon 86.5% | KM12 colon 71.8%

COC(=O)[C@@H](C)C[C@H](Cc1ccccc1)NC(=O)c1nc([C@@H](C[C@H](C(C)C)N(C)C(=O)[C@@H](NC(=O)[C@H]2CC(=O)CCN2C)C(C)C)OC(C)=O)sc1C(C)C
inactive: NCI/ADR-RES ovarian 54.3% | T-47D breast 82.9% | SW-620 colon 24.2% | MCF7 breast 24.6% | HCC-2998 colon 24.6%
active: BT-549 breast -10.6% | MDA-MB-435 melanoma -43.4% | HCT-116 colon 5.82% | KM12 colon 6.01%

C[C@]12CCc3sc(NCCc4ccccc4)nc3C1=CC[C@@H]1[C@@H]2CC[C@]2(C)C(=O)CC[C@@H]12
inactive: NCI/ADR-RES ovarian 70.2% | T-47D breast 75.2% | BT-549 breast 60.4% | MDA-MB-435 melanoma 58.1% | SW-620 colon 35.3% | MCF7 breast 20.4% | HCT-116 colon 21.2% | HCC-2998 colon 106% | KM12 colon 74.7%

CN(C)C(=O)Oc1ccccc1
inactive: NCI/ADR-RES ovarian 98.2% | T-47D breast 105% | BT-549 breast 118% | MDA-MB-435 melanoma 112% | SW-620 colon 93.8% | MCF7 breast 104% | HCT-116 colon 104% | HCC-2998 colon 102% | KM12 colon 110%

CCC1CN1CCCCN1CC1CC (stereo unspecified)
inactive: NCI/ADR-RES ovarian 103% | T-47D breast 92.1% | BT-549 breast 103% | MDA-MB-435 melanoma 93.7% | SW-620 colon 105% | MCF7 breast 99.8% | HCT-116 colon 98.7% | HCC-2998 colon 100% | KM12 colon 106%

Cc1cc(C)cc(Nc2nc3c(s2)CC[C@@]2(C)C3=CC[C@@H]3[C@@H]2CC[C@]2(C)C(=O)CC[C@@H]32)c1
active: HCT-116 colon 6.21%
inactive: NCI/ADR-RES ovarian 74.5% | T-47D breast 28.9% | BT-549 breast 47.2% | MDA-MB-435 melanoma 72.8% | SW-620 colon 37.8% | MCF7 breast 16.9% | HCC-2998 colon 94.2% | KM12 colon 55.5%

CC(C)=CCC[C@H](C(=O)O)[C@@H]1CC[C@]2(C)C3=C(CC[C@@]12C)[C@@]1(C)CC[C@H](O)C(C)(C)[C@@H]1CC3
inactive: NCI/ADR-RES ovarian 102% | T-47D breast 92.5% | BT-549 breast 75.2% | MDA-MB-435 melanoma 103% | SW-620 colon 105% | MCF7 breast 88.9% | HCT-116 colon 78.5% | HCC-2998 colon 100% | KM12 colon 99.7%

COc1cccc2c1c(C(=O)C(=O)Nc1cc(C)no1)cn2Cc1ccc(F)cc1
inactive: T-47D breast 68% | BT-549 breast 25.5% | SW-620 colon 15.5% | MCF7 breast 26.9% | HCT-116 colon 34.4% | HCC-2998 colon 58.4% | KM12 colon 16.4%
active: NCI/ADR-RES ovarian -0.189% | MDA-MB-435 melanoma -34.4%

COc1ccc(/C=C\c2cc(OC)c(OC)c(OC)c2)c(NS(=O)(=O)c2ccc(Cl)cc2)c1O
active: NCI/ADR-RES ovarian -7.04% | MDA-MB-435 melanoma -48% | HCT-116 colon 6.81% | KM12 colon 1.25%
inactive: T-47D breast 84.7% | BT-549 breast 58.2% | SW-620 colon 27% | MCF7 breast 12.7% | HCC-2998 colon 12.7%

N#C[S-].[Au+].c1ccc(CN2[CH-]N(Cc3ccccc3)C(c3ccccc3)=C2c2ccccc2)cc1
inactive: NCI/ADR-RES ovarian 59.8% | BT-549 breast 23.4% | MDA-MB-435 melanoma 13.3% | SW-620 colon 17.9% | HCC-2998 colon 30.9% | KM12 colon 14.2%
active: T-47D breast 7.11% | MCF7 breast 4.87% | HCT-116 colon 8.06%

C[C@@H]1O[C@@H](O[C@H]2C[C@@H](O)[C@]3(CO)C4C(CC[C@]3(O)C2)[C@@]2(O)CC[C@H](C3=CC(=O)OC3)[C@@]2(C)C[C@H]4O)[C@H](O)[C@H](O)[C@H]1O (stereo partly specified)
active: NCI/ADR-RES ovarian -61.5% | T-47D breast -34.9% | BT-549 breast -91% | MDA-MB-435 melanoma -80.5% | SW-620 colon -76.9% | MCF7 breast -48.1% | HCT-116 colon -94.5% | HCC-2998 colon -89.4% | KM12 colon -89.1%

N#CC1(c2ccccc2)CCN(Cc2ccccc2)CC1
inactive: NCI/ADR-RES ovarian 99.7% | T-47D breast 100% | BT-549 breast 102% | MDA-MB-435 melanoma 95.2% | SW-620 colon 101% | MCF7 breast 110% | HCT-116 colon 104% | HCC-2998 colon 113% | KM12 colon 99.7%

C/C(=C\c1ccn(-c2ccc(N)cc2)n1)[C@@H]1C[C@@H]2O[C@]2(C)CCC[C@H](C)[C@H](O)[C@@H](C)C(=O)C(C)(C)[C@@H](O)CC(=O)O1
active: NCI/ADR-RES ovarian -2.72% | MDA-MB-435 melanoma -33.6% | HCC-2998 colon -0.702%
inactive: T-47D breast 42.7% | BT-549 breast 26.9% | SW-620 colon 38.3% | MCF7 breast 19.1% | HCT-116 colon 10.4% | KM12 colon 15%

CN[C@]1(c2ccccc2Cl)CCCC[C@H]1NCCCN1CCN(C)CC1
inactive: NCI/ADR-RES ovarian 101% | T-47D breast 103% | BT-549 breast 102% | MDA-MB-435 melanoma 103% | SW-620 colon 99.4% | MCF7 breast 102% | HCT-116 colon 97.8% | HCC-2998 colon 99.5% | KM12 colon 101%

N#CC1(C#N)C(c2ccc(N(CCCl)CCCl)cc2)OC23CCCCC2C1(C#N)C(=N)O3 (stereo unspecified)
inactive: NCI/ADR-RES ovarian 71% | T-47D breast 65.6% | BT-549 breast 84.6% | MDA-MB-435 melanoma 101% | SW-620 colon 88.6% | MCF7 breast 49.3% | HCT-116 colon 89.2% | HCC-2998 colon 95.2% | KM12 colon 100%

CCC(CC)CC1(C)CC2(C)CCOC2OO1 (stereo unspecified)
inactive: NCI/ADR-RES ovarian 104% | T-47D breast 97.8% | BT-549 breast 112% | MDA-MB-435 melanoma 109% | SW-620 colon 104% | MCF7 breast 104% | HCT-116 colon 108% | HCC-2998 colon 93.4% | KM12 colon 111%
